Each structure is given as a SMILES string. Where “and” joins values, the source holds several entries; their conditions need not be identical. Identical values can stand only once. Inconclusive results are not listed. Calls of active or inactive are those of the source. Unless noted, the call rests on the fitted dose curve.

Test [1] is described as follows: Nuclear factor erythroid 2-related factor 2/antioxidant responsive element (Nrf2/ARE) small molecule agonists: luciferase reporter gene qHTS assay in human keratinocytes (AID 1919969). Further: nearly all actives have a fitted effect of over 35% in size. Further: potency means the concentration at half of the fitted maximal effect. Background: Reporter assays use an easily measured gene product as a stand-in for the process of interest.
Test [2] addresses Gonadotropin-releasing hormone receptor (Homo sapiens) (UniProt P30968). Description: Human gonadotropin-releasing hormone receptor (GnRHR) small molecule agonists, calcium flux assay in GnRHR-HEK293 cells (AID 1920063). Further: nearly all actives have a fitted effect of over 35% in size. Summed up: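 Compounds dissolved in DMSO are pin-transferred onto dye-loaded GnRHR-HEK293 cells, which were seeded 18 h before at 37 C/5% CO2. Calcium signal is read as fluorescence intensity at 1 s intervals for 3 min.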
For orientation: Calcium assays in cells follow changes in intracellular calcium, usually with a dye or a luminescent sensor.

Test [3] addresses KiSS-1 receptor (Homo sapiens) (UniProt Q969F8). Description: Human kisspeptin (KISS1R) small molecule agonists, calcium flux assay in KISS1R-HEK293 cells (AID 1920064; active means well fitted activation curve with a large enough effect in the repeat runs). Summed up:
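Cell line: HEK293, stable human KISS1R. Dye loading 1 h at 37 C after 18 h culture. Read: kinetic fluorescence, 480/540 nm, 3 min at 1 s intervals.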

Test [4] is described as follows: p53 small molecule agonists, cell-based qHTS assay with human liver microsomes (AID 1963577). Summed up:
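Cells carrying a p53-responsive bla reporter were rested 5 h (37 C, 5% CO2) before compound transfer. Human liver microsomes plus NADPH, 0.5 mg/mL final apiece, supplied metabolism during the 16 h 37 C exposure.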
On the technique in general: Quantitative high-throughput screening tests each substance at several concentrations.

Test [5] can be described thus: p53 small molecule agonists, cell-based qHTS assay with rat liver microsomes (AID 1963578). A digest of the protocol:
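Fluorescence from a beta-lactamase reporter under a p53 response element was measured after cells had been incubated 16 h at 37 C with test compound and rat liver microsomes plus NADPH (0.5 mg/mL final each).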

Test [6] can be described thus: p53 small molecule agonists, cell-based qHTS assay with human liver microsomes: qHTS cell viability counter screen (AID 1963579). Further: nearly all actives have a fitted effect of over 45% in size. Further: potency means the concentration at half of the fitted maximal effect. Summed up: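 Seed p53RE-bla cells at 4,000 per well; incubate 5 h at 37 C; add compound, human liver microsomes and NADPH; incubate 16 h at 37 C; add CellTiter-Glo; after 30 min at room temperature, read luminescence.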
Test [7] in a line: p53 small molecule agonists, cell-based qHTS assay with rat liver microsomes: qHTS cell viability counter screen (AID 1963580). Further: nearly all actives have a fitted effect of over 45% in size. A digest of the protocol:
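After the beta-lactamase ratio was read, CellTiter-Glo was added to the same wells and luminescence measured at 30 min; cells had been treated 16 h at 37 C with compounds, rat liver microsomes and NADPH (0.5 mg/mL final each).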

Test [8] can be described thus: p53 small molecule agonists, cell-based qHTS assay (AID 1963582; active means well fitted activation curve with a large enough effect in the signal ratio in the repeat runs, not every such curve was filed as active; the % refers to the signal ratio). Summed up:
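16 h compound exposure (37 C) of p53 response element–bla cells, preceded by 5 h recovery at 37 C/5% CO2; read-out via LiveBLAzer B/G FRET substrate, 2 h RT, fluorescence intensity.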

The target in test [9] is 5-hydroxytryptamine receptor 2A (Homo sapiens) (UniProt P28223). Description: 5-hydroxytryptamine receptor 2A (HTR2A) small molecule antagonists, cell-based qHTS assay (AID 1963586). Further: nearly all actives have a fitted effect of over 45% in size. Further: potency means the concentration at half of the fitted maximal effect. A digest of the protocol:
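CHO cells stably expressing human HTR2A were plated for 18 h at 37 C, then loaded with calcium dye for 1 h. Compounds were preincubated 5 min at room temperature before DOI (4 nM solution) was added. Kinetic fluorescence was read for 3 min.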

For test [10] the target is unchanged. Description: 5-hydroxytryptamine receptor 2A (HTR2A) small molecule agonists, cell-based qHTS assay (AID 1963587). Further: nearly all actives have a fitted effect of over 30% in size. Further: potency means the concentration at half of the fitted maximal effect. A digest of the protocol:
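CHO cells stably expressing human HTR2A, plated 18 h, loaded with calcium dye 1 h at 37 C. Agonist mode: compounds added and intracellular calcium fluorescence recorded kinetically for 2 min at 1 sec intervals.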

The nature of test [11]: cAMP Responsive Elements (CRE) small molecule antagonists, cell-based qHTS assay (AID 1963591; active means well fitted inhibition curve with a large enough effect in the signal ratio in the repeat runs, not every such curve was filed as active; the % refers to the signal ratio). A digest of the protocol:
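First, CRE-bla HEK293T cells settled 18 h at 37 C. Next, compound and 0.25 uM final NKH477 were applied for 3 h. Last, LiveBLAzer B/G substrate was loaded for 2 h at room temperature.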

The target in test [12] is Beta-2 adrenergic receptor (Homo sapiens) (UniProt P07550). Description: Adrenergic beta2 receptor (ADRB2) small molecule antagonists, cell-based qHTS assay (AID 1963592). Further: series mostly up to about 92 µM; nearly all actives have a fitted effect of over 50% in size. A digest of the protocol: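 Assay format: CHO-ADRB2 cells, 18-20hr seeding at 37C/5% CO2, then compound plus 1nM isoproterenol agonist mix for 0.5hr RT. Homogeneous time-resolved fluorescence cAMP detection after 1hr, expressed as 665/615 nm ratio.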
Beta-2 adrenergic receptor (Homo sapiens), sequence (P07550 whole entry, looked up): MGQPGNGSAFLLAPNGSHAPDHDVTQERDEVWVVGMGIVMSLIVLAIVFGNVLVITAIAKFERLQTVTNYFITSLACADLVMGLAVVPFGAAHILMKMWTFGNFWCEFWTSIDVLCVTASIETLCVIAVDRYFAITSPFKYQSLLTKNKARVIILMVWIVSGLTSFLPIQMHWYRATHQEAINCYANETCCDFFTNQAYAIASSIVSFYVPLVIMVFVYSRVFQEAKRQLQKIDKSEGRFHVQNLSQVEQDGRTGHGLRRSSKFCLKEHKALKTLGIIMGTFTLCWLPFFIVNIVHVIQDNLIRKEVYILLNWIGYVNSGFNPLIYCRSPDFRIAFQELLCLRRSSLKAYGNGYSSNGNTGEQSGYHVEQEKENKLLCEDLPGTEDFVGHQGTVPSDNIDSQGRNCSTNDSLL

Test [13] has as its target D(2) dopamine receptor (Homo sapiens) (UniProt P14416). The test can be described thus: Dopamine D2 receptor (DRD2) small molecule antagonists, cell-based qHTS assay (AID 1963595; active means well fitted inhibition curve with a large enough effect in the signal ratio in the repeat runs, with a control signal flat; the % refers to the signal ratio). A digest of the protocol: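 Antagonist mode in DRD2-HEK293 cells: after compound addition with 0.1 mM Ro20-1724, cells received quinpirole (12 nM) and NKH477 (200 nM) for 30 min at room temperature; HTRF cAMP read after 1 h detection.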

Test [14] can be described thus: p53 small molecule agonists, cell-based qHTS assay: qHTS cell viability counter screen (AID 1963581). Further: nearly all actives have a fitted effect of over 45% in size. Further: potency means the concentration at half of the fitted maximal effect. A digest of the protocol:
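ATP content measured by luminescence in HCT-116 p53RE-bla cells treated 16 h at 37 C, same wells as the reporter screen.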

Test [15] deals with Muscarinic acetylcholine receptor M1 (Homo sapiens) (UniProt P11229). Description: Cholinergic receptor muscarinic 1 (CHRM1) small molecule antagonists, cell-based qHTS assay (AID 1963588). Further: nearly all actives have a fitted effect of over 40% in size. Further: potency means the concentration at half of the fitted maximal effect. Summed up: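 Compounds were tested at 15 concentrations in three independent runs. Dye-loaded CHRM1-CHO cells were exposed 5 min at room temperature before stimulation by acetylcholine added at 50nM. Intracellular calcium was read kinetically on FDSS for 3 min.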
Muscarinic acetylcholine receptor M1 (Homo sapiens), sequence (P11229 whole entry, looked up): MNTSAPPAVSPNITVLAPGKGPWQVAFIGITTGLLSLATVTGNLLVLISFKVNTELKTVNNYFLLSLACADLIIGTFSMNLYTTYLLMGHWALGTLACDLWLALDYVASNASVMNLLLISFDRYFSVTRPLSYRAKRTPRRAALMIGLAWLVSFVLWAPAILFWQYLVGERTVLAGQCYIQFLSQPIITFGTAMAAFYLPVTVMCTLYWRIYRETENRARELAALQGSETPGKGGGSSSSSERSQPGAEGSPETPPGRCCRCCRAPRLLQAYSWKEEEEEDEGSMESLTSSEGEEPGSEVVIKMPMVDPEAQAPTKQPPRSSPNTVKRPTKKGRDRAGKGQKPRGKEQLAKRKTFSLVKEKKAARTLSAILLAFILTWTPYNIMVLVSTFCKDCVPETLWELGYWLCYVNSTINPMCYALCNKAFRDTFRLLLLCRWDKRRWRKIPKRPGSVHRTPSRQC

Test [16] has the same target. Description: Cholinergic receptor muscarinic 1 (CHRM1) small molecule agonists, cell-based qHTS assay (AID 1963589). Further: nearly all actives have a fitted effect of over 35% in size. Summed up:
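Homogeneous fluorescence calcium flux, agonist mode. Human M1-expressing CHO cells; compound dosed at 15 concentrations, three independent runs; signal sampled every 1 sec.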

Test [17] addresses D(2) dopamine receptor (Homo sapiens) (UniProt P14416). Description: Dopamine D2 receptor (DRD2) small molecule agonists, cell-based qHTS assay (AID 1963594). Further: nearly all actives have a fitted effect of over 35% in size. Summed up: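 HEK293 cells stably expressing human DRD2, pre-treated with PDE inhibitor Ro20-1724 (0.1 mM final) and compound 10 min at room temperature, then stimulated with NKH477 (200nM […]) for 30 min. cAMP read by HTRF (665/620 nm).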

The nature of test [18]: G protein-coupled receptor (GPCR) small molecule agonists, calcium flux assay: HEK293 wild type cell line counter screen (AID 1920065). Summed up: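 Tox21 10K compounds, 15 concentrations each in triplicate, pin-transferred in DMSO onto dye-loaded cells; kinetic read at 480/540 nm for 3 min, 1 s intervals.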
Test [19] in a line: cAMP Responsive Elements (CRE) small molecule agonists, cell-based qHTS assay (AID 1963590). A digest of the protocol: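 HEK 293T cells stably bearing CRE-bla were plated at 2,000 cells per well and rested 18 h. Compounds, positive controls or DMSO were added for 3 h at 37 C. LiveBLAzer B/G substrate was then loaded for 2 h at room temperature.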
For test [20], the target named is Beta-2 adrenergic receptor (Homo sapiens) (UniProt P07550). Description: Adrenergic beta2 receptor (ADRB2) small molecule agonists, cell-based qHTS assay (AID 1963593).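 Further: CHO cells stably overexpressing human ADRB2.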 A digest of the protocol:
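CHO cells stably over-expressing ADRB2 were plated overnight at 37C, then dosed with compounds plus a stimulation mix containing 100uM IBMX and 25uM Ro-20-1724 for 0.5hr at room temperature. cAMP was measured by HTRF competition, 1hr.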

5-hydroxytryptamine receptor 2A (Homo sapiens), sequence (P28223 whole entry, looked up): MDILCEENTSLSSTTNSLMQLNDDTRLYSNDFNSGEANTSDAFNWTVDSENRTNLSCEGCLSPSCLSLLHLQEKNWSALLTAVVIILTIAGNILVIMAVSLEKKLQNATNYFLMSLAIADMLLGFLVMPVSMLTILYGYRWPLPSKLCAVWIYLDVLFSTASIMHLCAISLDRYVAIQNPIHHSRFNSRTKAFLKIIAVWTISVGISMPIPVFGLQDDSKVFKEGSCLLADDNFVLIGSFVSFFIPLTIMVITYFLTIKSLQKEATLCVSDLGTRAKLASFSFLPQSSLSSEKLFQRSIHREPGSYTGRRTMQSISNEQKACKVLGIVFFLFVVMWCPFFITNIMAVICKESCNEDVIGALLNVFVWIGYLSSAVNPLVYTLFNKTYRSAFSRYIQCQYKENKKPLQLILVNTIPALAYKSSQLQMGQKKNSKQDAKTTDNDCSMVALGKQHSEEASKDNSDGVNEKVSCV
D(2) dopamine receptor (Homo sapiens), sequence (P14416 whole entry, looked up): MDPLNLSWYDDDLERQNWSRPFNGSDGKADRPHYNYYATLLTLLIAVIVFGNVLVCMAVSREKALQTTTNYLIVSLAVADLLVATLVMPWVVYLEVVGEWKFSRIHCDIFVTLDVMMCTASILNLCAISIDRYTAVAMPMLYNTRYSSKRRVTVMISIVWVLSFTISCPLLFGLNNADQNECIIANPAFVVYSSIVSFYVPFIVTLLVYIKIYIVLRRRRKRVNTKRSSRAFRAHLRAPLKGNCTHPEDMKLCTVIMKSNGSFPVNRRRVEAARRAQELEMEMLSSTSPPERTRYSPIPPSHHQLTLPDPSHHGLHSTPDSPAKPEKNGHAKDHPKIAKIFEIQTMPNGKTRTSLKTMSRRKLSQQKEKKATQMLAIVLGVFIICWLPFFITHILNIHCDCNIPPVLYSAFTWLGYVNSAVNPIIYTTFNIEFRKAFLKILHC
KiSS-1 receptor (Homo sapiens), sequence (Q969F8 whole entry, looked up): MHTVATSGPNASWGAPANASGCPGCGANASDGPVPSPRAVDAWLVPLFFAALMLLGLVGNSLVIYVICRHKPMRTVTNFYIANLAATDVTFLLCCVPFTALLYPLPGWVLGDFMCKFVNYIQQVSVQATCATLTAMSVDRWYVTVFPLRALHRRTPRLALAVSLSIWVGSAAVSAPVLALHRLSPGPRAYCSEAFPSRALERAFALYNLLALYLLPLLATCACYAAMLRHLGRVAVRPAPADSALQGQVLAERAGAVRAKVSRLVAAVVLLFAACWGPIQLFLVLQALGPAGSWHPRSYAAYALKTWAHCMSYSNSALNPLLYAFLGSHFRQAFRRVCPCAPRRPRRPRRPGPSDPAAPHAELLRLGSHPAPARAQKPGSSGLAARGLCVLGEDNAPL
Gonadotropin-releasing hormone receptor (Homo sapiens), sequence (P30968 whole entry, looked up): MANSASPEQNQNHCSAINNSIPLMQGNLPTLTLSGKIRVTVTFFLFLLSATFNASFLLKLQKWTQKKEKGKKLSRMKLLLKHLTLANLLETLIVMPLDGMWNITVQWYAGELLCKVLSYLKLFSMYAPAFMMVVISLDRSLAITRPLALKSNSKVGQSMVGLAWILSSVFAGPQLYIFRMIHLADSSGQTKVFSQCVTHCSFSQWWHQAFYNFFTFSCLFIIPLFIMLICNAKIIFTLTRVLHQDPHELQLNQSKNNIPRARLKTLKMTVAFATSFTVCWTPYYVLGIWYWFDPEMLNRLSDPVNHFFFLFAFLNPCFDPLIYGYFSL

In the case of `CCCCC/C(=C\c1ccccc1)CO`, the Potency result in [1], in test [2], in [3], in [4], in test [5] and in test [6] was “inactive” throughout. Moreover, the Potency entry in [7], in [8], in test [9], in [11], in test [12] and in test [13] was “inactive” in each case. For the same compound, the Potency in test [10] is 54.3 µM (active).
On to `CCCCCCCC/C=C\CCCCCCCC(=O)NCc1ccc(O)c(OC)c1`, for which the Potency entry in [1], in test [2], in test [3], in [4], in test [5] and in [6] was “inactive” throughout. For the same compound, the Potency entry in [7], in test [14], in [8], in test [9], in test [10] and in [15] was “inactive” in each case. Also, the Potency result in test [16], in test [11], in test [12], in test [17] and in test [13] was “inactive” in each case.
Turning to `Cc1cc2nc3ccc(=[N+](C)C)cc-3sc2cc1N`, the Potency in test [1] was 2.37 µM (active); in test [6], 11.2 µM (active). For the same compound, the Potency entry in test [2], in [3], in test [18], in test [9], in test [10] and in test [15] was “inactive” each time. Moreover, the Potency result in test [16], in test [19] and in test [11] was “inactive” each time.
Take `CC[N+](CC)(CC)CCOc1ccc(/C=C/c2ccccc2)cc1`: the Potency entry in test [1], in [2], in test [3], in [5], in test [6] and in test [7] was “inactive” throughout. The Potency entry in test [8], in test [10], in [16], in test [19], in [11] and in test [12] was “inactive” throughout. Further, the Potency was 18.3 µM (active) in test [9] and 1.16 µM (active) in test [15].
Turning to `CCN(CC)c1ccc(C(=C2C=CC(=[N+](CC)CC)C=C2)c2cc(S(=O)(=O)O)ccc2S(=O)(=O)[O-])cc1`, the Potency entry in [1], in test [2], in test [3], in test [4], in test [5] and in test [8] was “inactive” each time. Also, the Potency result in test [9], in test [10], in test [15] and in [16] was “inactive” each time. Besides, in test [14], the Potency was 17.8 µM (active).
Consider `O=c1cc(-c2ccc(O)cc2)oc2cc(O)cc(O)c12`, for which, in test [1], the Potency is 8.75 µM (active) and 9.69 µM (active). Also, the Potency entry in test [2], in [3], in test [4], in test [5], in test [6] and in test [7] was “inactive” in each case. For the same compound, the Potency entry in [14], in [9], in test [10], in test [15], in test [12] and in [17] was “inactive” in each case. The Potency result in test [13] was “inactive”.
Take `O=C(Oc1ccccc1)c1cccc(C(=O)Oc2ccccc2)c1`: the Potency in test [1] was 1.15 µM (active). For the same compound, the Potency result in [2], in test [3], in test [6], in test [7], in test [10] and in [15] was “inactive” each time. For the same compound, the Potency entry in [16] and in [17] was “inactive” each time.
In the case of `CNc1ccc([N+](=O)[O-])cc1`, the Potency entry in test [1], in test [2], in [3], in test [6], in test [7] and in [14] was “inactive” in each case. In addition, the Potency entry in test [9], in [10], in test [15], in [16], in [19] and in test [11] was “inactive” each time. Besides, the Potency entry in test [12], in test [20], in test [17] and in test [13] was “inactive” in each case.
